Compound activity as filed in PubChem BioAssay.
This is a sample that favours compounds with a hit; in the whole collection about 3.6% have one here.
mHTT-CaM PPI inh = mHTT-calmodulin interaction abrogation; inhibition, % at 15 µM; 190,000 compounds, 3.6% hits; AlphaScreen His-mHTT/GST-CaM binding, luminescence; P42858;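 further: 0% = both proteins with DMSO and 100% = one protein alone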
Pf apPOL inh = Pf-apPOL DNA polymerase inhibition. Recombinant Pf-apPOL, molecular beacon fluorescence, 1.5 h. inhibition, % at 10 µM. 210,000 compounds, 0.25% hits
The depositor's hits bear a star; nt = no result shown; ! = a repeat was not active. No stated cut-off is given here; in the data, active means inhibition above about 50%; inactive means the rest.

SMILES	mHTT-CaM PPI inh	Pf apPOL inh
O=C(Nc1ccc(Br)cc1)/C(=C1\Nc2ccc([N+](=O)[O-])cc2N1)[N+](=O)[O-]	16	52*
Cc1ccc(C)c(C(=O)N2CCCC(COc3cccc(C(=O)N4CCCC4)c3)C2)c1 (centres undefined)	-7	-1
CCCCN1CCc2nc(Nc3ccc(OC)cc3)ncc2C1	52*	-4
CCN(CC)C(=O)COc1ccc(-c2nnc(NCc3ccccc3)c3ccccc23)cc1	99*	-77
CC(=O)Nc1cccc(NC(=O)CCCOc2ccc(Cl)cc2Cl)c1	25	1
O=C(NCC1CCCO1)c1cc2n(n1)C(C(F)(F)F)CC(c1ccco1)N2 (centres undefined)	-4	-2
O=[N+]([O-])c1ccc(C=Nc2cc(Cl)c(Cl)cc2Cl)o1	36	nt
CC1=NN2C(C1)c1ccccc1OC21C(=O)Nc2ccccc21 (centres undefined)	80*	-13
O=C(Nc1nc(-c2nc3ccccc3s2)cs1)c1ccno1	-8	5
CCN(Cc1ccccc1)S(=O)(=O)c1cc(C(=O)Nc2ccc(F)c(F)c2)ccc1F	-26	53*
O=C(NC1CS(=O)(=O)CC1Cl)c1ccco1 (centres undefined)	-6	2
COc1ccc(CC(=O)Nc2ccc(Cl)cc2C)cc1	-1	1
COc1ccc(NC(=O)CC2CCC2)cc1	-6	5
COc1ccc(Cl)cc1S(=O)(=O)N1CCCC(C)(C(=O)NCc2ccccc2)C1 (centres undefined)	95*	-2
Cc1ccc(-c2cn3c(n2)N(C(=O)C2CCCN2)CCC3)cc1 (centres undefined)	0	1
COc1ccc(N2C(=O)CC(N3CC(C)OC(C)C3)C2=O)cc1 (centres undefined)	1	-9
COc1ccc(Nc2ncc3c(n2)CCN(Cc2ccc(C)c(C)c2)C3)c(OC)c1	16	-10
COc1ccc(OC)c(Nc2nc(CC(=O)NCCc3c[nH]c4ccccc34)cs2)c1	53*	-4
CN1CCN(c2nc(-c3ccccc3)ncc2C(=O)N2CCCCC2)CC1	6	-2
CCCCNC(=O)CN1N=C(c2ccc(Cl)cc2)CCC1=O	19	-18
COc1ccccc1C1CC(c2ccc(C)cc2)=NN1C(=O)CN1CCOCC1 (centres undefined)	50	-5
Cc1ccc(CN2CCCC(n3c(=O)n(C)c4cncnc43)C2)s1 (centres undefined)	1	-1
Cc1ccc(C(=O)N2CCC(n3nc(-c4ccsc4)ccc3=O)CC2)s1	100*	-4
O=C(COc1ccccc1)N1CCCCC1CCN1CCCCC1 (centres undefined)	-6	-6
Cc1[nH]c(C(=O)N2CCC(CC(=O)NCCCN(C)Cc3ccccc3)CC2)c(C)c1C	19	-4
SMILES	mHTT-CaM PPI inh	Pf apPOL inh
Cc1cc(C)nc(NS(=O)(=O)c2cc(Cl)ccc2Cl)n1	4	nt
COc1ccc(-c2nnc(SCC(=O)N3CCN(C)CC3)nc2-c2ccc(OC)cc2)cc1	29	54*
Cn1c(=O)c2c(-c3ccccc3)n(Cc3ccccc3)cc2n(C)c1=O	18	-9
Cc1ccc(C(=O)Nc2c3c(nn2C(C)(C)C)CSC3)cc1	-10	-2
CC(C)NC(=O)Nc1ccc(Oc2cccc(F)c2)nc1	-4	-4
O=C(COc1ccc(F)cc1)N1CCC(CCOc2ccncc2)CC1	6	0
CC(=O)NC1=NC(=O)/C(=C\c2ccc(Cl)cc2)S1	3	6
O=C(C1CC1)N1CCc2cc(S(=O)(=O)Nc3cccc(C(F)(F)F)c3)ccc21	3	10
Cc1ccc(C(=O)Nc2ccc(N3CCCC3)cc2)cc1Cl	100*	-3
COc1ccc(-c2ccc(/C=C3\SC(=N)NC3=O)o2)c([N+](=O)[O-])c1	59*	1
Fc1ccccc1CN1CCc2nc(N3CCOCC3)ncc2C1	6	0
Cc1ccc(C(=O)N2CCCn3nc(-c4cccs4)cc3C2)s1	4	-3
COC(=O)c1ccc(Oc2c(C)oc3c4c(ccc3c2=O)OCN(Cc2ccccn2)C4)cc1	100*	-36
CC=C(C)C(=O)NC(=S)NNC(=O)c1ccc(N(C)C)cc1	nt	-304
CC1CCN(C(=O)COc2ccc(C(C)C)cc2)CC1	-10	0
O=[N+]([O-])c1cccc(C=Nc2ccc(I)cc2)c1	-5	-6
O=C(Cn1cc([N+](=O)[O-])nc1[N+](=O)[O-])Nc1cc(Oc2ccccc2)cc([N+](=O)[O-])c1	51*	0
CC(C)C(=O)N1CCc2ccc(NC(=O)c3ccccc3C(F)(F)F)cc2C1	14	88*
Cc1ccsc1C(O)CNS(=O)(=O)c1ccc(OC(F)(F)F)cc1 (centres undefined)	-8	-4
OCCCNc1nc(-c2ccccc2Cl)c2cc(Br)ccc2n1	51*	-4
COc1cc(/C=C2\Sc3ccccc3C2=O)cc([N+](=O)[O-])c1O	81*	0
O=C1OC(c2ccccc2Cl)=N/C1=C\c1ccccc1	51*	3
COc1cc(/C=C2\SC(=Nc3ccccc3)NC2=O)cc(OC)c1OC	18	-16
COc1cc(-c2nc3sc4c(c3c(=O)o2)CCC4)cc(OC)c1OC	-4	-2
COc1ccc(C(CC(=O)NCC(OC)OC)NS(=O)(=O)c2ccc(F)cc2)cc1 (centres undefined)	-9	-6
SMILES	mHTT-CaM PPI inh	Pf apPOL inh
Cc1ccc(C2=N/C(=C\c3ccc(Br)cc3)C(=O)O2)cc1	3	-1
CCOC(=O)NC(=O)C(C#N)=CNc1sc(C)c(C)c1C(=O)OCC	nt	-2
Nc1nc2n(n1)C(c1cccs1)CC(c1ccc(Cl)cc1Cl)N2 (centres undefined)	78*	-13
Cn1c(N)nc2ccccc21	-2	nt
S=c1[nH]nc(-c2ccncc2)n1N=Cc1cccnc1	nt	-7
Cc1nnsc1C(=O)Nc1nnc(Cc2ccc3c(c2)OCO3)o1	20	-95
COc1ccc(/C=C/C(=O)NCCn2ccc3ccccc32)cc1OC	13	4
Cc1ccc(C(=O)N2CCC(CCNS(=O)(=O)c3cccc(C#N)c3)CC2)cc1	50*	-4
Cc1ccnc(N2CCCC(C(=O)N3CCCCCC3)C2)n1 (centres undefined)	-2	-4
NS(=O)(=O)c1ccc(NC(NC(=O)c2cccc(Cl)c2)C(Cl)(Cl)Cl)cc1 (centres undefined)	10	0
CN(C)c1cccc(C(=O)Nc2ccc(CC(=O)NC(C)(C)CO)cc2)c1	-6	-7
O=[N+]([O-])c1ccc2c(c1)C1C=CCC1C(C1CC=CCC1)N2 (centres undefined)	39	nt
Nc1c(C(=O)N2CCOCC2)sc2nc(-c3ccccc3)cc(-c3ccccc3)c12	52*	-5
Nc1ccc2oc(-c3ccccc3Cl)cc(=O)c2c1O	15	-2
COc1cc(/C=C2/SC(c3ccc(C)cc3)=NC2=O)cc(OC)c1OC	-3	0
CCC(=O)NC(c1ccc(C)cc1)c1cc([N+](=O)[O-])c2cccnc2c1O (centres undefined)	100*	-5
COc1ccc(Cl)cc1Nc1nc(-c2sc(N)nc2C)cs1	82*	-9
